Test results: PubChem BioAssay (Tox21)
Inconclusive results are not listed. Unmarked numbers belong to inactive results. Unless noted, calls follow the shape of the full dose curve.

Experiment: qHTS assay to identify small molecule agonists of the hypoxia (HIF-1) signaling pathway - cell viability counter screen (AID 1224844); also: nearly all actives have a fitted effect of over 50% in size
Conditions: HRE-bla ME-180 viability, CellTiter-Glo luminescence, 17 h; series mostly up to 76.8 µM; activity change, negative = cytotoxicity: at the top concentration
In short: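 Multiplexed with the HRE beta-lactamase assay, this viability read used CellTiter-Glo luminescence (30 min, RT) on HRE-bla ME-180 cells treated 17 hrs with compounds in 0.5% dialyzed FBS medium.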
% is scaled to controls: 0 for no effect and ±100 for the full control effect.

Row | SMILES | activity change, negative = cytotoxicity
1 | CCC(=O)OC1(c2ccccc2)CCN(C)CC1 | -3.82%
2 | CCCCOC(C)=O | 10.3%
3 | COC1=CC(=O)O[C@@H](/C=C/c2ccccc2)C1 | 4.36%
4 | CCC(C(N)=O)N1CCCC1=O (stereo unspecified) | 3.77% [at 35.3 µM]
5 | CCCN1CCC[C@@H]2Cc3nc(N)ncc3C[C@H]21 | 0.899% [at 35.3 µM]
6 | CC(C)c1ccc(O)cc1 | 5.79%
7 | [P]#[In] | 6%
8 | CC1N=C(N)OC1c1ccccc1 (stereo unspecified) | -0.367%
9 | CCCOc1nn(C(=O)NS(=O)(=O)c2ccccc2C(=O)OC)c(=O)n1C | 3.92%
10 | COC(=O)[C@@H](N)CCCN/C(N)=N/[N+](=O)[O-] | 5.54% [at 35.3 µM]
11 | CCN[C@@H](C)Cc1cccc(C(F)(F)F)c1 | 10.5% [at 35.3 µM]
12 | O=c1[nH]oc2c1CCNC2 | -3.46% [at 35.3 µM]
13 | CC(C)(C)C(=O)Cl | 0.144%
14 | CCCOC(=O)Cc1ccc(OCC(=O)N(CC)CC)c(OC)c1 | 2.74% [at 35.3 µM]
15 | C=CCN1CC[C@]23CCCC[C@H]2[C@H]1Cc1ccc(O)cc13 | -0.664% [at 35.3 µM]
16 | O=C(Cl)C(Cl)Cl | 2.21%

Row | SMILES | activity change, negative = cytotoxicity
17 | CCOC1Oc2ccc(OS(C)(=O)=O)cc2C1(C)C (stereo unspecified) | 14.7%
18 | Brc1c(Br)c(Br)c(Br)c(Br)c1Br | -35.3% [at 6.97 µM]
19 | CCOP(=S)(OCC)Oc1ccc(Cl)cc1Cl | -4.07%
20 | CCC1(c2cccc(O)c2)CCCCN(C)C1 (stereo unspecified) | 7.94% [at 35.3 µM]
21 | CCN[C@@H](C)Cc1ccccc1 | 13.3%
22 | CCOC(=O)C(SP(=S)(OC)OC)c1ccccc1 (stereo unspecified) | 5.61%
23 | CC1NCCOC1c1ccccc1 (stereo unspecified) | 3.58% [at 35.3 µM]
24 | CC(C)(N)Cc1ccc(Cl)cc1 | -8.93% [at 35.3 µM]
25 | Oc1ccc2c3c1O[C@H]1[C@@H](O)C=C[C@H]4[C@@H](C2)NCC[C@@]341 | -17.8%
26 | N[C@@H]1C[C@H]1c1ccccc1 | -2.74% [at 35.3 µM]
27 | CCOC(=O)c1ncn2c1CN(C)C(=O)c1c(I)cccc1-2 | -6.83% [at 35.3 µM]
28 | O=P(O)(O)c1ccccc1 | -3.39%
29 | CCCCCCC1CCOC1=O (stereo unspecified) | -4.5%
30 | Clc1cc2c(cc1Cl)Oc1cc(Cl)c(Cl)cc1O2 | -17.7% [at 0.29 µM]
31 | CC(C)N(Cc1ccccc1)C(=O)C(C)(C)C | -0.565%
32 | CCCN1CCC[C@@H]2Cc3[nH]ncc3C[C@H]21 | -1.2% [at 35.3 µM]

Experiment: qHTS assay to identify small molecule agonists of H2AX (AID 1224845; active = well fitted activation curve with a large enough effect in the signal ratio in the repeat runs, not every such curve was filed as active; the % refers to the signal ratio)
Conditions: CHO-K1 phospho-H2AX Ser139 HTRF, 3 h; series mostly up to 154 µM; activation (H2AX phosphorylation): at the top concentration
In short: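 Phospho-H2AX Ser139 measured by HTRF (ex 320 nm; em 665 and 620 nm) after 24 hr antibody incubation. Compounds, 15 concentrations, 0.76% DMSO, were applied to CHO-K1 cells for 3hr at 37C before lysis.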

Row | SMILES | activation (H2AX phosphorylation)
33 | CCC(=O)OC1(c2ccccc2)CCN(C)CC1 | 0.193%
34 | CCCCOC(C)=O | 0.0872%
35 | COC1=CC(=O)O[C@@H](/C=C/c2ccccc2)C1 | 0.151%
36 | O=C(O)CBr | 3.48%
37 | CCCN1CCC[C@@H]2Cc3nc(N)ncc3C[C@H]21 | 0.154% [at 70.9 µM]
38 | [P]#[In] | 0.771%
39 | CC1N=C(N)OC1c1ccccc1 (stereo unspecified) | -2.73%
40 | CCCOc1nn(C(=O)NS(=O)(=O)c2ccccc2C(=O)OC)c(=O)n1C | -1.32%
41 | COC(=O)[C@@H](N)CCCN/C(N)=N/[N+](=O)[O-] | -0.702% [at 70.9 µM]
42 | CCN[C@@H](C)Cc1cccc(C(F)(F)F)c1 | 0.932% [at 70.9 µM]
43 | O=c1[nH]oc2c1CCNC2 | 0.3% [at 70.9 µM]
44 | CC(C)(C)C(=O)Cl | 0.497%
45 | CCCOC(=O)Cc1ccc(OCC(=O)N(CC)CC)c(OC)c1 | -0.341% [at 70.9 µM]
46 | Cc1ccc2c(c1)C1CN(C)CCC1N2 (stereo unspecified) | -0.451% [at 31.6 µM]
47 | C=CCN1CC[C@]23CCCC[C@H]2[C@H]1Cc1ccc(O)cc13 | -2.39% [at 70.9 µM]
48 | O=C(Cl)C(Cl)Cl | -1.9%
49 | CCOC1Oc2ccc(OS(C)(=O)=O)cc2C1(C)C (stereo unspecified) | -3.65%
50 | CCC1(c2cccc(O)c2)CCCCN(C)C1 (stereo unspecified) | -0.0825% [at 70.9 µM]
51 | CCN[C@@H](C)Cc1ccccc1 | 0.515%
52 | Oc1ccc2c3c1O[C@H]1[C@@H](O)C=C[C@H]4[C@@H](C2)NCC[C@@]341 | 1.75%
53 | N[C@@H]1C[C@H]1c1ccccc1 | 0.363% [at 70.9 µM]
54 | CCOC(=O)c1ncn2c1CN(C)C(=O)c1c(I)cccc1-2 | -6.77% [at 70.9 µM]
55 | O=P(O)(O)c1ccccc1 | -0.0043%
56 | CCCCCCC1CCOC1=O (stereo unspecified) | 0.299%
57 | Clc1cc2c(cc1Cl)Oc1cc(Cl)c(Cl)cc1O2 | -2.07% [at 0.582 µM]
58 | O=C(O)C(Br)(Br)Br | 1.78%
59 | CC(C)N(Cc1ccccc1)C(=O)C(C)(C)C | -0.0047%
60 | CCCN1CCC[C@@H]2Cc3[nH]ncc3C[C@H]21 | 2.51% [at 70.9 µM]

Experiment: qHTS assay to identify small molecule agonists of the hypoxia (HIF-1) signaling pathway (AID 1224846; active = well fitted activation curve with a large enough effect in the signal ratio in the repeat runs, not every such curve was filed as active; the % refers to the signal ratio)
Conditions: HRE-bla ME-180 cells, beta-lactamase ratio, 17 h; series mostly up to 76.8 µM; activation: at the top concentration
In short: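 Hypoxia-pathway activation was scored as increased beta-lactamase from an HRE-controlled reporter in ME-180 cells; plated at 2,000 cells per well with 0.5% dialyzed FBS, they were exposed 17 hrs to compounds and then given CCF4-AM.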

Row | SMILES | activation
61 | CCCCOC(C)=O | -0.796%
62 | CCC(C(N)=O)N1CCCC1=O (stereo unspecified) | -1.53% [at 35.5 µM]
63 | O=C(O)CBr | -0.0202%
64 | CC(C)c1ccc(O)cc1 | -1.1%
65 | [P]#[In] | 0.0453%
66 | CCCOc1nn(C(=O)NS(=O)(=O)c2ccccc2C(=O)OC)c(=O)n1C | -0.0029%
67 | CCN[C@@H](C)Cc1cccc(C(F)(F)F)c1 | 0.224% [at 35.5 µM]
68 | CC(C)(C)C(=O)Cl | 0.607%
69 | CCCOC(=O)Cc1ccc(OCC(=O)N(CC)CC)c(OC)c1 | -0.894% [at 35.5 µM]
70 | Cc1ccc2c(c1)C1CN(C)CCC1N2 (stereo unspecified) | 0.38% [at 15.8 µM]
71 | O=C(Cl)C(Cl)Cl | -0.612%
72 | CCOC1Oc2ccc(OS(C)(=O)=O)cc2C1(C)C (stereo unspecified) | 1.01%
73 | Brc1c(Br)c(Br)c(Br)c(Br)c1Br | -0.641% [at 7.01 µM]
74 | CCOP(=S)(OCC)Oc1ccc(Cl)cc1Cl | 0.128%
75 | CCOC(=O)C(SP(=S)(OC)OC)c1ccccc1 (stereo unspecified) | 1.26%
76 | CC1NCCOC1c1ccccc1 (stereo unspecified) | 0.0891% [at 35.5 µM]
77 | CC(C)(N)Cc1ccc(Cl)cc1 | 0.66% [at 35.5 µM]
78 | CCOC(=O)c1ncn2c1CN(C)C(=O)c1c(I)cccc1-2 | 0.493% [at 35.5 µM]
79 | Clc1cc2c(cc1Cl)Oc1cc(Cl)c(Cl)cc1O2 | -1.24% [at 0.291 µM]
80 | O=C(O)C(Br)(Br)Br | 0.196%
81 | CC(C)N(Cc1ccccc1)C(=O)C(C)(C)C | -0.496%
